# From PubChem BioAssay (NCI)
# This is part of a sample that, as a whole, favours compounds with a hit. Of some 83,000 tested, about 20% had one in any assay.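 Compound tested at a single concentration for 48 hours in 96-well plates; a percent growth value below 10 was scored as active.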 Unmarked numbers belong to inactive results. Active and inactive are the calls of the source.
# Legend:
# Test in all cases: NCI-60 one-dose screen, 48 h (100 = growth as untreated, 0 = no growth, -100 = all killed)
# Conditions in all cases: 10 µM unless noted
# [1] = system: BT-549 breast
# [2] = system: MDA-MB-435 melanoma
# [3] = system: SW-620 colon
# [4] = system: MCF7 breast
# [5] = system: HCT-116 colon
# [6] = system: HCC-2998 colon
# [7] = system: KM12 colon
# [8] = system: T-47D breast
Compound,growth [1],growth [2],growth [3],growth [4],growth [5],growth [6],growth [7],growth [8]
Nc1nc(-c2ccccc2)c(CCCOc2ccc(NC(=O)CBr)cc2)c(=O)[nH]1,100%,94.6%,108%,78.8%,103%,107%,109%,
O=C(O)Cc1cccc(=O)c(O)c1C(=O)O,102%,109%,,100%,102%,106%,104%,
COc1ccc(C2=CC(c3cc(OC)c(OC)c(OC)c3)NC(=O)N2)cc1OC (stereo unspecified),8.72% (active),7.31% (active),17.3%,15%,13.4%,18.7%,-26.8% (active),
N#C/C(=C1C=C/C(=N/O)C(Cl)=C/1)c1ccc(Cl)cc1,87.2%,29.5%,59.2%,13.7%,1.93% (active),101%,-46.4% (active),
CC(C)OC(=O)N1CCOCC1,101%,117%,95.4%,100%,102%,104%,100%,
CCCCN(CCCC)C(=O)CC,,,110%,93.3%,102%,107%,106%,124%
CCN(CC)CCOC(=O)C(c1ccccc1)(c1ccccc1)C(C)C,,,97.3%,,92.2%,96.9%,90.7%,86%
CN(C)c1ncnc2c1ccn2C1OC(CO)C(O)C1O (stereo unspecified),57.3%,62.3%,36.3%,-7.76% (active),37%,22.7%,84.1%,
CC(C)CC1NC(C)(C)CO1 (stereo unspecified),116%,113%,106%,104%,114%,102%,110%,
O=c1[nH]c(-c2ccccc2)nc(CN2CCCCC2)c1O,109%,110%,104%,104%,105%,100%,108%,
CN(C)CCCC(C#N)c1ccccc1 (stereo unspecified),111%,115%,106%,100%,107%,105%,111%,
O=C1Nc2ccc3c(c2/C1=C\c1cc2c(cc1Br)OCO2)OCO3,27.8%,-38.7% (active),7.57% (active),4.51% (active),-2.7% (active),43.6%,-6.85% (active),
C/C=C/C1=CN2C(=O)c3cc(OC4OC(C)C(NC)C(C)(O)C4O)c(C)cc3N=C[C@@H]2C1 (stereo partly specified),,,-0.311% (active),3.78% (active),3.87% (active),,-41.4% (active),-4.57% (active)
COc1cc(C2CC(c3ccc4c(c3)OCO4)=NN2C=O)cc(OC)c1OC (stereo unspecified),40.3%,-25.9% (active),27%,16.8%,20.6%,64.2%,23.3%,
CCOC(=O)C1CCNC(=O)C1=O (stereo unspecified),107%,113%,108%,107%,107%,104%,109%,
CC(NNC(C)c1ccccc1)c1ccccc1 (stereo unspecified),113%,112%,,113%,107%,103%,115%,
CCC1=CCC[C@@]2(C)CCC[C@@]3(C)CCCC(C)(C)[C@]1([O-])[O+]32,101%,103%,101%,98.8%,102%,104%,110%,
COc1ccc(Nc2[nH]n3c(=O)cc(C)nc3c2C(N)=O)c(OC)c1,,,93.3%,92.7%,97.8%,108%,101%,79.8%
COc1cc(/C=C/C(=O)N2CCN(C(=O)/C=C/c3cc(OC)c(OC)c(OC)c3)CC2)cc(OC)c1OC,88.1%,115%,105%,113%,98.3%,102%,115%,
COc1cc(Cn2cc3c(c2)-c2oncc2CC3)cc(OC)c1OC,36.7%,-29.9% (active),27.1%,13.2%,8.52% (active),12.1%,3.04% (active),
S=C1CC(=S)NC(=S)N1,110%,112%,98.2%,94.1%,105%,104%,98.9%,
O=S(=O)(CC(O)(c1ccccc1)c1ccccc1)CC(O)(c1ccccc1)c1ccccc1,102%,89.9%,89.6%,80.9%,77.7%,93.1%,87.6%,
Cc1ccc2nc(Cl)cc(=O)n2c1,102%,106%,108%,107%,105%,121%,107%,
CCCOC(=O)n1cccc1,103%,110%,,95%,103%,104%,99.7%,
COc1cc(Nc2nc(N[C@H]3CCCC[C@@H]3N)nc3cc[nH]c(=O)c23)cc(OC)c1,,,14.2%,,7.88% (active),32.1%,7.39% (active),83.6%
NNc1cccc(/C=C/c2ccccc2)cc1=O,69.1%,73.2%,54.7%,36.1%,33.8%,70.2%,59%,
